In all, about 48,000 compounds went through this assay and about 13,000 (27%) showed an effect of 50% or more. The list shows a part of the results.
These compounds were tested on Wolbachia pipientis (assay: Anti-Wolbachia Cell-Based Screen). Details: 5 µM.
Format: functional
Parameters: scale not given: in the data most compounds retested in dose-response had high values

SMILES | Percent Effect [%]
c1ccc2oc(N3CCC(c4nncn4C4CC4)CC3)nc2c1 | -9.735
CC(CS(C)(=O)=O)NCc1cc(Cl)ccc1F (configuration not stated) | 6.588
Cc1oc(C(=O)O)cc1S(=O)(=O)Nc1c(F)cccc1-n1cccn1 | -6.217
Cc1cc(C(=O)NC(C)CC(=O)c2cccs2)n(C)n1 (configuration not stated) | 104.4
CN1CC(=O)N(c2cccnc2)CC12CCN(C(=O)c1cccn1C)C2.O=C(O)C(F)(F)F.O=C(O)C(F)(F)F (configuration not stated) | 108.5
Cc1noc(C)c1CCC(=O)N1CCN(CCn2cncn2)CC1 | -13.84
Cl.Cl.O[C@@H]1C[C@@](CNCc2ccc(F)cc2)(COc2cccnc2)C[C@@H]1O | -10.51
N#Cc1ccnc(NCc2cc3n(n2)CCCN(C(=O)C2CCC2)C3)c1 | 115.4
CCn1ccnc1CN1CCCN(C(=O)c2cccc(C#N)c2)CC1 | -3.279
CCn1nc(C)c2nnn(CC(=O)Nc3cccc(Cl)c3)c(=O)c21 | -0.8024
Cc1noc(C)c1CN(C)C(=O)NC(C)c1cccs1 (configuration not stated) | -8.281
O=C(Nc1cc(C(F)(F)F)c[nH]c1=O)C1CCCNC1 (configuration not stated) | 107.9
CCCN1CCC(c2nc3ccc(-c4ccccc4)cn3n2)CC1.O=C(O)C(F)(F)F | 132.6
O=C(Nc1cnc2n1CCCC2)c1cccc(-n2cnnc2)c1 | -1.722
O=C(NC[C@H]1OC[C@@H](NC2CCC(F)(F)CC2)[C@@H]1O)c1cccs1 | -23.1
CN(CC1CC1)C(=O)Cc1csc(-c2ncccn2)n1 | -2.04
Cc1nn(C)c(C)c1CCNC(C)c1ccc(-n2ccnc2C)cc1 (configuration not stated) | -1.532
COc1ccc(Oc2ccc(C(F)(F)F)cn2)cc1CN1CCCC1 | -1.522
Cc1ccnc(NC(=O)C2CCCO2)c1 (configuration not stated) | 0.6753

SMILES | Percent Effect [%]
CCCN1CCCn2nc(CNC(=O)C3CCOC3)cc2C1 (configuration not stated) | -8.283
CO[C@@H]1CCN(Cc2nccn2C)[C@H]1Cc1cccnc1.O=C(O)C(F)(F)F.O=C(O)C(F)(F)F | 5.954
CC(c1ccc(Cl)cc1)N1CCN(CCS(N)(=O)=O)CC1 (configuration not stated) | -4.709
COc1cc(N2C[C@@H]3COC[C@@H](Cc4nnc(C)o4)[C@@H]3C2)ncn1 | 80.24
Cc1noc(C)c1C(=O)N1CCSc2ccc(Cl)cc21 | 93.15
O=C(NCCc1ccccc1)N1CC[C@@H]2CNS(=O)(=O)[C@@H]2CC1 | -17.14
O=C1CCC2(CCCN(C(=O)Cc3ccccc3)C2)N1 (configuration not stated) | -74.63
Cc1cnn(C2CN(c3nc(-c4ccncc4)nc4c3CCC4)C2)c1 | -2.167
COCCC(=O)N1Cc2[nH]nc(COc3cccnc3)c2C1 | -7.677
Clc1cncc(NCc2cccc(COC3CCOCC3)c2)n1 | -1.49
N#Cc1ccccc1OCCN1CCCC(c2noc(C3CC3)n2)C1 (configuration not stated) | 29.76
COc1cccc(CNC(=O)CN2CCCCC2Cn2cccn2)c1 (configuration not stated) | 0.3805
O=C(CCN1C(=O)CCC1=O)Nc1ccc(Oc2ccc(Cl)cc2)nc1 | -10.42
COCCNC(=O)[C@H]1CC[C@@H]2[C@@H](CCN2c2ncc(F)cn2)O1.O=C(O)C(F)(F)F | 0.7223
Cc1cc(N(C)Cc2ncc(-c3ccccc3C(=O)O)s2)ncn1 | 81.06
O=C1C(NCc2ccccc2O)CCN1Cc1ccccc1 (configuration not stated) | -5.18
COc1ccc2cc(C(=O)N3CC[C@H](CO)[C@H](O)C3)n(C)c2c1 | -6.471
O=C(CN1CCCCCC1)N1CCc2nnc(C3CCCNC3)n2CC1 (configuration not stated) | 109

Reference: ChEMBL document CHEMBL3988442, “University of Dundee, Small-Polar-MMV Screening Library” (2021)
